From PubChem BioAssay (NCI)
This is part of a sample that, as a whole, favours compounds with a hit. Of some 79,000 tested, about 15% had one in any assay. Active and inactive are the calls of the source. Cut-off read from the data, not from the text of the source: active = growth inhibition above about 70%; inactive = the rest.

How the values were obtained:
[1] = NCI Yeast Anticancer Drug Screen. Data for the rad52 strain (AID 147);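 note: 0% = growth of vehicle-treated control cultures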; conditions: S. cerevisiae rad52 mutant growth inhibition, hits give high values
Summary of the method: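 Screen used a yeast mutant impaired in DNA repair. After compound exposure, growth was measured. Values reflect inhibition compared with vehicle-treated cells.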

[2] = NCI Yeast Anticancer Drug Screen. Data for the wt1 strain (AID 149);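 note: 0% = growth of vehicle-treated wt1 cultures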; conditions: S. cerevisiae wt1 strain (SPY 50644) growth inhibition, hits give high values
Summary of the method: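 wt1 yeast, compound-treated; % growth inhibition vs vehicle control.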

[3] = NCI Yeast Anticancer Drug Screen. Data for the rad50EPP+ strain (AID 151);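 note: 0% = growth of vehicle-treated control cultures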; conditions: S. cerevisiae rad50 mutant strain, hits give high values
Summary of the method: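 Exposing the rad50EPP+ strain to each compound, growth was compared with vehicle-only cultures to give inhibition.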

[4] = NCI Yeast Anticancer Drug Screen. Data for the mgt1 strain (AID 153); conditions: S. cerevisiae mgt1 mutant growth inhibition, hits give high values
Summary of the method: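 Genetically defined yeast (mgt1) treated with compound; inhibition of growth expressed against vehicle-treated controls.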

[5] = NCI Yeast Anticancer Drug Screen. Data for the rad50 strain (AID 155);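 note: 0% = growth of vehicle-only cultures of the same strain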; conditions: S. cerevisiae rad50 strain growth inhibition, hits give high values
Summary of the method: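 Genetically altered yeast (DNA repair pathway); compound treatment; growth inhibition vs vehicle ctrl.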

[6] = NCI Yeast Anticancer Drug Screen. Data for the mec2-1 strain (AID 157); conditions: S. cerevisiae mec2-1 strain, hits give high values
Summary of the method: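 Readout is yeast growth inhibition, normalised to vehicle-treated controls, in the mec2-1 strain exposed to compound.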

[7] = NCI Yeast Anticancer Drug Screen. Data for the rad14 strain (AID 159);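 note: 0% = growth of vehicle-treated control cultures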; conditions: S. cerevisiae rad14 strain growth inhibition, hits give high values
Summary of the method: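 Test compounds were applied to a repair-deficient yeast strain. Its growth was then compared with that of cultures given vehicle alone, and inhibition was expressed relative to those controls.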

[8] = NCI Yeast Anticancer Drug Screen. Data for the sgs1 mgt1 strain (AID 161);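 note: 0% = growth of cultures given vehicle only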; conditions: S. cerevisiae sgs1 mgt1 strain, hits give high values
Summary of the method: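 Yeast cells carrying a defined DNA-repair defect were exposed to test compounds. Growth inhibition was measured relative to vehicle-treated controls.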

[9] = NCI Yeast Anticancer Drug Screen. Data for the cln2 rad14 strain (AID 165);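 note: 0% = growth equal to vehicle treated cultures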; conditions: S. cerevisiae cln2 rad14 strain, hits give high values
Summary of the method: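 Relative to vehicle controls, growth inhibition of compound-treated cln2 rad14 yeast was recorded.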

[10] = NCI Yeast Anticancer Drug Screen. Data for the bub3 strain (AID 167); conditions: S. cerevisiae bub3 mutant strain, hits give high values
Summary of the method: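 Yeast carrying a defined mutation is treated with each compound, and growth is compared with that of vehicle-exposed cells to give inhibition.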

[11] = NCI Yeast Anticancer Drug Screen. Data for the wt2 strain (AID 169);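 note: 0% = growth of vehicle-treated yeast cultures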; conditions: S. cerevisiae wt2 strain growth inhibition, hits give high values
Summary of the method: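 Values express reduction in yeast growth under compound treatment, referenced to vehicle-treated cells.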

[12] = NCI Yeast Anticancer Drug Screen. Data for the mlh1 strain (AID 171);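 note: 0% = growth of vehicle-treated control cultures of the same strain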; conditions: S. cerevisiae mlh1 strain growth inhibition, hits give high values
Summary of the method: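 Steps: expose the defined-mutant yeast strain to compound; expose a parallel culture to vehicle; measure growth; express compound effect as inhibition relative to the vehicle culture.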

[13] = NCI Yeast Anticancer Drug Screen. Data for the sgs1 strain (AID 173);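 note: 0% = growth of vehicle-only control cultures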; conditions: S. cerevisiae sgs1 mutant, hits give high values
Summary of the method: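 Treat defined-mutant yeast with compound; measure growth; calculate inhibition relative to vehicle-treated cells.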

[14] = NCI Yeast Anticancer Drug Screen. Data for the mlh1 rad18 strain (AID 175); conditions: S. cerevisiae mlh1 rad18 strain growth inhibition, hits give high values
Summary of the method: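 Test agents were incubated with a yeast strain of defined genotype (DNA damage repair defect). Inhibition of growth was derived by comparison with vehicle-exposed cultures.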

[15] = NCI Yeast Anticancer Drug Screen. Data for the rad18 strain (AID 177); conditions: S. cerevisiae rad18 mutant growth inhibition, hits give high values
Summary of the method: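 A genetically defined yeast mutant impaired in DNA damage repair was treated with test compounds, then its growth was measured against cultures receiving vehicle alone.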

[16] = NCI Yeast Anticancer Drug Screen. Data for the CLN2oe strain (AID 163);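 note: 0% = growth of vehicle-only control cultures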; conditions: S. cerevisiae CLN2oe strain, hits give high values
Summary of the method: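 Values reflect how much compound exposure reduced yeast growth, referenced to vehicle-exposed cells. Assay organism is a strain with a defined genetic change affecting cell-cycle control.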

[17] = at 5.0 µM (retest, dose inferred, filed as 0.5)
[18] = at 50.0 µM (retest, dose inferred, filed as 5.0)

Measured: growth inhibition

CCO/C=C1\SC(=S)N(c2ccc(OCC)cc2)C1=O
inactive: [1]; at 1.2 µM 3% | [1]; at 3.7 µM -1% | [1]; at 11.0 µM 0% | [1]; at 33.0 µM 25% | [2]; at 1.2 µM -36% | [2]; at 3.7 µM -51% | [2]; at 11.0 µM -50% | [2]; at 33.0 µM -34% | [2]; at 100.0 µM -33% | [3]; at 1.2 µM -38% | [3]; at 3.7 µM -21% | [3]; at 11.0 µM -6% | [3]; at 33.0 µM 42% | [4]; at 1.2 µM -13% | [4]; at 3.7 µM -6% | [4]; at 11.0 µM -20% | [4]; at 33.0 µM 0% | [4]; at 100.0 µM 45% | [5]; at 1.2 µM -17% | [5]; at 3.7 µM -7% | [5]; [17] 41% | [5]; at 11.0 µM -3% | [5]; at 33.0 µM 36% | [5]; at 50.0 µM 29.7% | [6]; at 1.2 µM -43% | [6]; at 3.7 µM -35% | [6]; [17] 47% | [6]; at 11.0 µM -27% | [6]; at 33.0 µM -41% | [6]; at 50.0 µM 28.2% | [6]; at 100.0 µM 26% | [7]; at 1.2 µM -42% | [7]; at 3.7 µM -41% | [7]; at 11.0 µM -40% | [7]; at 33.0 µM -2% | [7]; at 100.0 µM 8% | [8]; [17] -7% | [8]; [18] 44% | [8]; at 50.0 µM 33.5% | [9]; [17] 26% | [9]; [18] 60% | [9]; at 50.0 µM 21.1% | [10]; at 1.2 µM -7% | [10]; at 3.7 µM -4% | [10]; [17] 9% | [10]; at 11.0 µM -9% | [10]; at 33.0 µM 32% | [10]; at 100.0 µM 58% | [11]; at 1.2 µM -28% | [11]; at 3.7 µM -38% | [11]; at 11.0 µM -59% | [11]; at 33.0 µM -38% | [11]; at 100.0 µM 27% | [12]; at 1.2 µM -8% | [12]; at 3.7 µM -12% | [12]; at 11.0 µM -18% | [12]; at 33.0 µM -14% | [12]; at 100.0 µM -10% | [13]; at 1.2 µM -35% | [13]; at 3.7 µM -39% | [13]; at 11.0 µM -34% | [13]; at 33.0 µM -33% | [13]; at 100.0 µM 32% | [14]; [17] 29% | [14]; at 50.0 µM 57.5% | [15]; at 1.2 µM -37% | [15]; at 3.7 µM -31% | [15]; at 11.0 µM -32% | [15]; at 33.0 µM -21% | [15]; at 100.0 µM 18%
active: [1]; at 100.0 µM 70% | [3]; at 100.0 µM 76% | [5]; [18] 79% | [5]; at 100.0 µM 72% | [6]; [18] 86% | [10]; [18] 73% | [10]; at 50.0 µM 72.2% | [14]; [18] 76%

NC(CCCCCCCCCCCCC(N)C(=O)c1ccccc1)C(=O)c1ccccc1 (stereo unspecified)
active: [1]; at 11.0 µM 88% | [1]; at 33.0 µM 92% | [1]; at 100.0 µM 96% | [2]; at 11.0 µM 75% | [2]; at 33.0 µM 95% | [2]; at 100.0 µM 95% | [4]; at 100.0 µM 94% | [5]; at 11.0 µM 81% | [5]; at 33.0 µM 85% | [5]; [18] 88% | [5]; at 100.0 µM 93% | [6]; [18] 92% | [6]; at 100.0 µM 91% | [7]; at 100.0 µM 96% | [8]; [18] 94% | [9]; [18] 92% | [10]; at 11.0 µM 74% | [10]; at 33.0 µM 95% | [10]; [18] 94% | [10]; at 100.0 µM 91% | [11]; at 11.0 µM 83% | [11]; at 33.0 µM 96% | [11]; at 100.0 µM 96% | [12]; at 33.0 µM 94% | [12]; at 100.0 µM 93% | [13]; at 11.0 µM 82% | [13]; at 33.0 µM 96% | [13]; at 100.0 µM 95% | [15]; at 33.0 µM 96% | [15]; at 100.0 µM 96%
inactive: [1]; at 1.2 µM -3% | [1]; at 3.7 µM -4% | [2]; at 1.2 µM -4% | [2]; at 3.7 µM -12% | [3]; at 1.2 µM -2% | [3]; at 3.7 µM -1% | [3]; at 11.0 µM -2% | [3]; at 33.0 µM -1% | [3]; at 100.0 µM -3% | [4]; at 1.2 µM -5% | [4]; at 3.7 µM -9% | [4]; at 11.0 µM 17% | [4]; at 33.0 µM 39% | [5]; at 1.2 µM -3% | [5]; at 3.7 µM -6% | [5]; [17] -9% | [5]; at 50.0 µM -5.55% | [6]; at 1.2 µM -6% | [6]; at 3.7 µM -15% | [6]; [17] -15% | [6]; at 11.0 µM 43% | [6]; at 33.0 µM 61% | [6]; at 50.0 µM -9.95% | [7]; at 1.2 µM -6% | [7]; at 3.7 µM -12% | [7]; at 11.0 µM 38% | [7]; at 33.0 µM 62% | [8]; [17] -10% | [8]; at 50.0 µM -12.2% | [9]; [17] -26% | [9]; at 50.0 µM -32.3% | [10]; at 1.2 µM -3% | [10]; at 3.7 µM 0% | [10]; [17] 4% | [10]; at 50.0 µM -2.55% | [11]; at 1.2 µM -4% | [11]; at 3.7 µM -8% | [12]; at 1.2 µM -4% | [12]; at 3.7 µM -10% | [12]; at 11.0 µM 59% | [13]; at 1.2 µM -5% | [13]; at 3.7 µM -7% | [14]; [17] -8% | [14]; [18] -13% | [14]; at 50.0 µM -10.4% | [15]; at 1.2 µM -6% | [15]; at 3.7 µM -9% | [15]; at 11.0 µM 41%

COc1cc(C2C3=C(COC3=O)Oc3cc4c(cc32)OCO4)cc(OC)c1O (stereo unspecified)
active: [1]; at 1.2 µM 90% | [1]; at 3.7 µM 86% | [1]; at 11.0 µM 93% | [1]; at 33.0 µM 93% | [1]; at 100.0 µM 94% | [5]; at 1.2 µM 88% | [5]; at 3.7 µM 88% | [5]; at 11.0 µM 92% | [5]; at 33.0 µM 92% | [5]; [18] 97% | [5]; at 50.0 µM 70% | [5]; at 100.0 µM 93%
inactive: [2]; at 1.2 µM 1% | [2]; at 3.7 µM 2% | [2]; at 11.0 µM 3% | [2]; at 33.0 µM 6% | [2]; at 100.0 µM 8% | [3]; at 1.2 µM -2% | [3]; at 3.7 µM 0% | [3]; at 11.0 µM 1% | [3]; at 33.0 µM -3% | [3]; at 100.0 µM 0% | [4]; at 1.2 µM 0% | [4]; at 3.7 µM -2% | [4]; at 11.0 µM 15% | [4]; at 33.0 µM -2% | [4]; at 100.0 µM 7% | [5]; [17] 14% | [6]; at 1.2 µM 12% | [6]; at 3.7 µM 7% | [6]; [17] -24% | [6]; at 11.0 µM 18% | [6]; at 33.0 µM 25% | [6]; [18] 39% | [6]; at 50.0 µM 59.1% | [6]; at 100.0 µM 29% | [7]; at 1.2 µM 5% | [7]; at 3.7 µM 5% | [7]; at 11.0 µM 16% | [7]; at 33.0 µM 12% | [7]; at 100.0 µM 15% | [8]; [17] -3% | [8]; [18] 47% | [8]; at 50.0 µM 36.7% | [16]; at 1.2 µM 0% | [16]; at 3.7 µM -3% | [16]; at 11.0 µM 5% | [16]; at 33.0 µM 17% | [16]; at 100.0 µM 21% | [9]; [17] 8% | [9]; [18] 51% | [9]; at 50.0 µM 55.1% | [10]; at 1.2 µM 1% | [10]; at 3.7 µM -1% | [10]; [17] -18% | [10]; at 11.0 µM 14% | [10]; at 33.0 µM 10% | [10]; [18] 9% | [10]; at 50.0 µM 23.3% | [10]; at 100.0 µM 13%
